Rows were chosen to be rich in hits. Some 5.4% of all compounds tested hit in one or more screens of this group.
ALR H2O2 inh = human ALR oxidase inhibition via reduced H2O2. inhibition, % (no concentration beside the values). 290,000 compounds, 3.8% hits. AID 485317. purified ALR, DTT oxidation, H2O2 HRP-luminol luminescence;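 active means mean replicate inhibition above about 79%, with every replicate also reaching it, limit read from the data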
Target sequence (P55789 whole entry, looked up): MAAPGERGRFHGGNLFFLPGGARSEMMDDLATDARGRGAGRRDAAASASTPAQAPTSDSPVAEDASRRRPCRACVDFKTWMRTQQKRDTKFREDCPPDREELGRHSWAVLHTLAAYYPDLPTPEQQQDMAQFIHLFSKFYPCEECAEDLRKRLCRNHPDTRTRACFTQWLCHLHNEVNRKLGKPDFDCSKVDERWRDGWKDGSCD
PP1 inh = counter-screen for PP5 inhibitors: inhibitors of human PP1-alpha | P62136 | purified PP1alpha, OMFP fluorescence | inhibition, % at 6.7 µM | 320,000 compounds, 0.9% hits | AID 2235;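 active means inhibition above the mean inhibition of all tested compounds plus 3 SD, computed separately for each screening campaign, cut at about 15% in these data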
Target sequence (P62136 whole entry, looked up): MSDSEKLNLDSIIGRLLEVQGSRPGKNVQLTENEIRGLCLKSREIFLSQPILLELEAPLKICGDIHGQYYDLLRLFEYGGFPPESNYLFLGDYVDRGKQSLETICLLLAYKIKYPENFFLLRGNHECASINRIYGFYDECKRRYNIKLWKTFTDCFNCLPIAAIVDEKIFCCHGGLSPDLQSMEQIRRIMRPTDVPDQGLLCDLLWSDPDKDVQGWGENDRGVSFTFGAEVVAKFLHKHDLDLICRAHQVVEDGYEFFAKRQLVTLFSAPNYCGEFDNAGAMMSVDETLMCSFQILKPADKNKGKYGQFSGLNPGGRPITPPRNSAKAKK
Calb FLC = C. albicans growth modulation with fluconazole; C. albicans CaCi-2 (fluconazole-resistant clinical isolate) + fluconazole, Alamar Blue growth, 48 h; growth inhibition, % (test concentration not listed); 300,000 compounds, 0.57% hits; AID 1979;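 active means growth inhibition above about 58% in most replicates, limit read from the data, passing the limit was not always enough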;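 further: all wells also contain fluconazole at 8 µg/ml as a sub-toxic cotreatment; 0% = median of DMSO wells and 100% = median of geldanamycin control wells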
PP5 primary = PP5 (human) phosphatase inhibition. AID 1987. P53041. inhibition, % at 6.7 µM. purified PP5c, OMFP substrate fluorescence. 320,000 compounds, 0.18% hits;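 active means inhibition above the campaign's mean inhibition across all tested compounds plus 3 SD, cut at about 9.5% in these data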;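 further: 0% = DMSO only and 100% = 100 µM cantharidin control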
CSC inhib = blocks cancer stem cells | cancer stem cell-like cells viability, luminescence | inhibition, % at 7.5 µM | 300,000 compounds, 1.1% hits | AID 2717; in the data active means inhibition above about 75%; tested in HMLE shEcad cells
* = called active by the depositor; ? = inconclusive; nt = not tested or not shown.

SMILES	ALR H2O2 inh	PP1 inh	Calb FLC	PP5 primary	CSC inhib
COc1cc(/C=C/C(=O)O)ccc1O	87*	-4	9	0	3
O=C(CNCc1ccco1)Nc1ccc(N2CCCCCC2)cc1	99*	-2	3	0	-8
CCOC(=O)c1ccc(NC(=S)Nc2ccc3[nH]c(=O)[nH]c3c2)cc1	80*	2	0	0	-6
O=C(Nc1ccccc1N1CCOCC1)c1cc(F)cc(F)c1	nt	-4	97*	0	-2
COc1ccc(-n2ccnc(SCC(=O)NC3CCCC3)c2=O)cc1OC	nt	-1	3	0	4
Cc1ccccc1-c1cc2nc(-c3ccc([N+](=O)[O-])cc3)cc(=O)n2[nH]1	3	16*	0	0	13
COc1cc(-c2nc3ccc4ccccc4c3c3c2CCC3)ccc1O	96*	-14	-3	2	78*
CCn1c(-c2ccc(C)cc2)n[nH]c1=S	10	-1	3	3	-5
Cc1c(C)c(C)c(C(=O)CCc2cccc(NC(=O)CCC(=O)O)c2)c(C)c1C	95*	2	7	-2	0
O=C(O)/C=C/C(=O)Nc1ccc(C(=O)c2ccccc2)cc1	1	2	-17	0	-8
S=c1nc(-c2cccc(Br)c2)[nH][nH]1	99*	-2	3	2	5
COc1ccc(C(=O)CCN2CCN(c3ccccc3OC)CC2)cc1	18	0	-7	3	16
Cc1ccc2c(c1)c1c3n2CC(=C2C(=O)OC(C)(C)OC2=O)NC3CCC1 (stereo not drawn)	20	4	-8	2	-4
CCNC(=O)c1ccccc1NC(=O)c1cccc(S(=O)(=O)N2CCOCC2)c1	2	-2	22	-2	-7
CC(OC(=O)c1ccc(S(=O)(=O)N(C)c2ccccc2)cc1)C(=O)NCCC1=CCCCC1 (stereo not drawn)	nt	3	0	-1	6
CCOc1cc(/C=C2\CCCC(C(=O)C(F)(F)F)=C2O)ccc1O	54	-1	11	0	18
CCCN(CCC)CCNC(=O)c1cc2c(-c3ccc(Cl)cc3)nn(C)c2s1	-10	8	-3	-2	102*
CCn1c(CSCc2ccc(F)cc2)nnc1SCC(=O)N1CCN(c2ccccc2)CC1	97*	-3	21	-1	-14
COCCOc1cc(NC(=O)CS(=O)CC(=O)N(C)C)c(Cl)cc1Cl (stereo not drawn)	1	-5	-2	1	-8
CCOc1ccc(CCNC(=O)CSCc2ccc(C)cc2)cc1OCC	-1	4	8	3	-10
Cc1ccc(S(=O)(=O)NC(C)C(c2cccs2)N2CCN(c3ccccc3)CC2)cc1 (stereo not drawn)	nt	6	0	1	0
Nc1cc(C(=O)O)c(N)c2c1C(=O)c1ccccc1C2=O	99*	5	-10	3	18
COc1ccc(/C=C2\CN(Cc3ccccc3)C/C(=C\c3ccc(OC)cc3OC)C2=O)c(OC)c1	-36	16*	-3	4	13
CCN(CCCNC(=O)c1c(C)cc(=O)oc1C)c1ccccc1	99*	0	1	1	-9
COC(=O)c1cc(=O)n(Cc2ccc3c(c2)OCO3)c(=Nc2ccc(F)cc2)s1	-12	-5	-3	2	43
SMILES	ALR H2O2 inh	PP1 inh	Calb FLC	PP5 primary	CSC inhib
CC(/C=N/NC(=O)c1cc(-c2ccc(C)s2)[nH]n1)=C\c1ccccc1	-2	2	11	-1	87*
O=C(NC1=NCCS1)c1ccccc1Cl	nt	1	5	1	-18
CN(Cc1ccccc1)C(=O)c1cc2ccccc2o1	13	-2	-2	2	-2
O=C(NNC(=S)NC(=O)c1ccccc1)c1cccnc1	98*	-2	42	1	1
O=C(Nc1nccs1)c1ccc(COc2ccccc2Cl)o1	2	6	47	3	81*
Nc1cc(C(F)(F)F)ccc1C(=O)O	97*	-3	-3	0	-7
CC(C)(C)c1ccc(C(=O)NC(=S)Nc2sc3c(c2C#N)CCC3)cc1	nt	-2	5	1	64
Cc1ccc(C)c(NC(=O)CCN2C(=O)C3CC=CCC3C2=O)c1 (stereo not drawn)	nt	-2	nt	-1	nt
COc1ccc(S(=O)(=O)Nc2nc3ccccc3nc2Nc2cccc(C(=O)O)c2)cc1	98*	0	2	3	1
CN[C@H]1CCc2cc(OC)c(OC)c(OC)c2-c2ccc(N(C)CC(OC)OC)c(=O)cc21	-33	1	1	0	80*
CCOc1ccccc1C1C(C#N)=C(N)Oc2cc(N)ccc21 (stereo not drawn)	98*	-1	-14	2	-7
CCCCN(C(=O)c1cccc(N2C(=O)c3ccccc3C2=O)c1)c1c(N)n(CC(C)C)c(=O)[nH]c1=O	-1	-6	nt	1	1
COC(=O)c1ccc(NC(=O)CSCc2ccccc2)cc1	99*	0	-5	1	-7
Cn1c(=Nc2ccc(N3CCOCC3)cc2)ccc2ccccc21	99*	-4	-8	1	7
CC1(C)C(c2ccccc2)=NC(c2ccccc2)N1O (stereo not drawn)	0	-1	4	2	1
Cc1c(C(=O)NNC(=S)Nc2cccc(Cl)c2)nnn1-c1ccccc1	91*	5	9	3	6
CC(=O)c1ccc(S(=O)(=O)NCC(=O)NC(c2nc3ccccc3[nH]2)C(C)C)cc1 (stereo not drawn)	99*	nt	nt	nt	-7
CC1CCc2ccc(F)cc2N1S(=O)(=O)c1cccs1 (stereo not drawn)	-19	2	12	4	2
CC(=O)Nc1ccc(S(=O)(=O)N2CCN(CCN3CCOCC3)CC2)cc1Cl	-3	-6	4	1	-22
CCCCN1C(N)=NC[C@@H]1Cc1ccc(O)cc1	56	1	9	2	-5
CCOC(=O)c1[nH]c2ccc(C)cc2c1N	62	-5	65	2	-15
Cc1ccc(S(=O)(=O)N2CCN(C(=O)CCn3nc(C)c(C)c3C)CC2)cc1	-6	7	1	1	-1
Cc1ncsc1C(=O)Nc1cccc(C(F)(F)F)c1	-10	-5	-6	-3	-10
COc1ccc2[nH]c3c(=S)nc[nH]c3c2c1	99*	-3	9	-1	-4
O=C(CSc1nnc(-c2ccncc2)o1)Nc1cccc(F)c1	-47	-5	-21	0	nt
O=C1c2ccccc2NC(c2cnc3ccccc3n2)N1O (stereo not drawn)	65	1	104*	3	-11
O=C(CSC1=Nc2ccccc2C2CC=NN12)NCc1ccco1 (stereo not drawn)	99*	nt	nt	nt	29
O=S(=O)(Cc1ccccc1)N1CCN(C2Cc3ccccc3C2)CC1	4	-1	-1	1	-5
CN(C)S(=O)(=O)Oc1cccc(C(=O)Nc2ccc(Cl)c(Cl)c2)c1	-4	2	92*	5	?
COc1ccc(C(=O)C[n+]2cn(C(F)F)c3ccccc32)c(F)c1	58	-2	6	-1	3

From PubChem
